Values joined by “and” are separate entries in the source; they are usually repeats but may differ in a detail not shown here. Equal values may be shown once. Hit rate of the full screen: of about 5,500 compounds, about 2,000 (36%) were called active. Not shown: some 18% with an inconclusive outcome. No stated cut-off is given here; in the data, active means normalized growth mostly below about 0.91 (no sharp cut-off); inconclusive means no clear call, values can overlap the other calls; inactive means mostly above about 0.92. Some of the results follow.
Assay: chemical genetic growth profiling, strain panel (AID 1159580);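 further: tested at 20 µM; growth read once vehicle control cultures reached saturation at 30 °C; 1 = growth at the plate median or of vehicle wells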
Conditions: S. cerevisiae deletion strains, growth OD

Measured: normalized growth

Cc1ncc([N+](=O)[O-])n1CCO
inactive: locus YAL013W, strain DEP1, stronger effect = lower value 0.989 | locus YAL021C, strain ccr4, stronger effect = lower value 0.983 | locus YAL026C, strain drs2, stronger effect = lower value 1 | locus YAL030W, strain snc1, stronger effect = lower value 0.971 | locus YBL061C, strain skt5, stronger effect = lower value 0.98 | locus YBR009C, strain hhf1, stronger effect = lower value 1.01 | locus YBR021W, strain FUR4, stronger effect = lower value 0.998 | locus YBR023C, strain chs3, stronger effect = lower value 0.976 | locus YBR171W, strain sec66, stronger effect = lower value 0.982 | locus YBR229C, strain ROT2, stronger effect = lower value 0.944 | locus YBR231C, strain swc5, stronger effect = lower value 0.999 | locus YBR279W, strain paf1, stronger effect = lower value 0.975 | locus YCL011C, strain gbp2, stronger effect = lower value 0.945 | locus YCL016C, strain dcc1, stronger effect = lower value 0.968 | locus YCL029C, strain bik1, stronger effect = lower value 0.986 | locus YCL061C, strain MRC1, stronger effect = lower value 0.992 | locus YCL069W, strain vba3, stronger effect = lower value 0.985 | locus YCR088W, strain abp1, stronger effect = lower value 0.974 | locus YDL005C, strain med2, stronger effect = lower value 0.968 | locus YDL035C, strain GPR1, stronger effect = lower value 0.967 | locus YDL040C, strain nat1, stronger effect = lower value 0.98 | locus YDL074C, strain BRE1, stronger effect = lower value 1.02 | locus YDL101C, strain DUN1, stronger effect = lower value 0.977 | locus YDL134C, strain PPH21, stronger effect = lower value 0.978 | locus YDL185W, strain tfp1, stronger effect = lower value 0.983 | locus YDL192W, strain arf1, stronger effect = lower value 0.978 | locus YDR001C, strain nth1, stronger effect = lower value 0.965 | locus YDR069C, strain doa4, stronger effect = lower value 0.981 | locus YDR101C, strain arx1, stronger effect = lower value 1.01 | locus YDR137W, strain rgp1, stronger effect = lower value 0.967 | locus YDR150W, strain NUM1, stronger effect = lower value 0.956 | locus YDR159W, strain sac3, stronger effect = lower value 1.02 | locus YDR162C, strain NBP2, stronger effect = lower value 0.968 | locus YDR195W, strain ref2 0.982 | locus YDR297W, strain sur2, stronger effect = lower value 0.974 | locus YDR318W, strain mcm21, stronger effect = lower value 0.999 | locus YDR334W, strain swr1, stronger effect = lower value 0.941 | locus YDR335W, strain msn5, stronger effect = lower value 0.971 | locus YDR388W, stronger effect = lower value 0.997 | locus YDR392W, strain spt3, stronger effect = lower value 0.956 | locus YDR502C, strain sam2, stronger effect = lower value 0.98 | locus YEL003W, strain gim4, stronger effect = lower value 0.989 | locus YEL037C, strain rad23, stronger effect = lower value 0.976 | locus YEL061C, strain CIN8 (second series), stronger effect = lower value 0.975 | locus YEL061C, strain CIN8, stronger effect = lower value 0.979 | locus YER015W, strain faa2, stronger effect = lower value 0.982 | locus YER016W, strain bim1, stronger effect = lower value 0.984 | locus YER110C, stronger effect = lower value 0.965 | locus YER111C, strain swi4, stronger effect = lower value 0.981 | locus YER155C, strain BEM2 (second series), stronger effect = lower value 1.03 | locus YER155C, strain BEM2, stronger effect = lower value 1.01 | locus YER167W, strain BCK2, stronger effect = lower value 0.988 | locus YFR010W, strain ubp6, stronger effect = lower value 0.981 | locus YGL078C, strain dbp3, stronger effect = lower value 0.973 | locus YGL086W, strain mad1, stronger effect = lower value 0.982 | locus YGL167C, strain pmr1, stronger effect = lower value 0.984 | locus YGL173C, strain kem1, stronger effect = lower value 0.981 | locus YGL227W, strain vid30, stronger effect = lower value 0.981 | locus YGL240W, strain doc1, stronger effect = lower value 0.993 | locus YGL248W, strain PDE1, stronger effect = lower value 0.976 | locus YGL253W, strain hxk2, stronger effect = lower value 0.977 | locus YGR078C, strain PAC10, stronger effect = lower value 0.98 | locus YGR135W, strain pre9, stronger effect = lower value 0.991 | locus YGR229C, strain SMI1, stronger effect = lower value 0.998 | locus YGR252W, strain gcn5, stronger effect = lower value 0.904 | locus YHR013C, strain ard1, stronger effect = lower value 0.948 | locus YHR027C, strain rpn1, stronger effect = lower value 0.962 | locus YHR030C, strain SLT2, stronger effect = lower value 0.985 and 1.07 | locus YHR079C, strain IRE1 (second series), stronger effect = lower value 1.01 | locus YHR079C, strain IRE1, stronger effect = lower value 1.05 | locus YHR094C, strain hxt1, stronger effect = lower value 0.99 | locus YHR129C, strain ARP1, stronger effect = lower value 0.994 | locus YHR142W, strain chs7, stronger effect = lower value 0.933 | locus YHR200W, strain rpn10, stronger effect = lower value 0.997 | locus YIL066C, strain RNR3, stronger effect = lower value 0.97 | locus YIL073C, strain SPO22, stronger effect = lower value 1.01 | locus YIL125W, strain kgd1, stronger effect = lower value 0.989 | locus YIR030C, strain dcg1, stronger effect = lower value 0.983 | locus YJL092W, strain hpr5, stronger effect = lower value 0.985 | locus YJL095W, strain BCK1 (second series), stronger effect = lower value 0.98 | locus YJL095W, strain BCK1, stronger effect = lower value 1.02 and 1.04 | locus YJL115W, strain asf1, stronger effect = lower value 0.958 | locus YJL129C, strain trk1, stronger effect = lower value 0.968 | locus YJL134W, strain LCB3, stronger effect = lower value 0.978 | locus YJL154C, strain vps35, stronger effect = lower value 0.963 | locus YJL164C, strain tpk1, stronger effect = lower value 0.996 | locus YJL166W, strain qcr8, stronger effect = lower value 0.96 | locus YJL168C, strain set2, stronger effect = lower value 0.993 | locus YJL187C, strain SWE1 (second series), stronger effect = lower value 0.985 | locus YJL187C, strain SWE1, stronger effect = lower value 0.981 | locus YJR043C, strain POL32, stronger effect = lower value 1.02 | locus YJR066W, strain TOR1, stronger effect = lower value 1.01

Reference: PubChem BioAssay AID1159580 (chemical genetic matrix, 2015)
